Results taken from PubChem BioAssay (NCI).
The panel holds about 79,000 compounds, 15% with a hit somewhere; the sample as a whole holds those more often. Unmarked numbers belong to inactive results. The source made the active and inactive calls. No stated cut-off is given here; in the data, active means growth inhibition above about 70%; inactive means the rest.

What was measured:
[1] = NCI Yeast Anticancer Drug Screen. Data for the rad52 strain (AID 147);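 further: 0% = growth of vehicle-treated control cultures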; settings: S. cerevisiae rad52 mutant growth inhibition, stronger effect = higher value
Outline: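 Read-out: growth inhibition versus vehicle-treated controls. Cells were a DNA repair-deficient yeast strain treated with compounds.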

[2] = NCI Yeast Anticancer Drug Screen. Data for the wt1 strain (AID 149);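 further: 0% = growth of vehicle-treated wt1 cultures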; settings: S. cerevisiae wt1 strain (SPY 50644) growth inhibition, stronger effect = higher value
Outline: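 Each compound is tested on wt1 yeast and the loss of growth versus vehicle gives the inhibition value.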

[3] = NCI Yeast Anticancer Drug Screen. Data for the rad50EPP+ strain (AID 151);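 further: 0% = growth of vehicle-treated control cultures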; settings: S. cerevisiae rad50 mutant strain, stronger effect = higher value
Outline: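 Growth inhibition read against vehicle controls in rad50EPP+ yeast, a strain altered in DNA damage repair, after compound exposure.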

[4] = NCI Yeast Anticancer Drug Screen. Data for the mgt1 strain (AID 153); settings: S. cerevisiae mgt1 mutant growth inhibition, stronger effect = higher value
Outline: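 mgt1 yeast grown with test compound; read-out is growth inhibition versus vehicle-treated cultures.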

[5] = NCI Yeast Anticancer Drug Screen. Data for the rad50 strain (AID 155);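 further: 0% = growth of vehicle-only cultures of the same strain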; settings: S. cerevisiae rad50 strain growth inhibition, stronger effect = higher value
Outline: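 Vehicle-treated cultures provide the reference for the growth inhibition reported for compound-exposed, repair-deficient yeast.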

[6] = NCI Yeast Anticancer Drug Screen. Data for the mec2-1 strain (AID 157); settings: S. cerevisiae mec2-1 strain, stronger effect = higher value
Outline: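 Yeast mec2-1 mutant treated with compound. Readout: growth inhibition vs vehicle controls.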

[7] = NCI Yeast Anticancer Drug Screen. Data for the rad14 strain (AID 159);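 further: 0% = growth of vehicle-treated control cultures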; settings: S. cerevisiae rad14 strain growth inhibition, stronger effect = higher value
Outline: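 Inhibition of growth is reported for a repair-deficient yeast mutant following compound treatment, calculated relative to cultures that received vehicle.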

[8] = NCI Yeast Anticancer Drug Screen. Data for the sgs1 mgt1 strain (AID 161);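 further: 0% = growth of cultures given vehicle only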; settings: S. cerevisiae sgs1 mgt1 strain, stronger effect = higher value
Outline: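 Test agents were incubated with a DNA-repair-mutant yeast strain. Growth was then read and compared against vehicle-treated controls.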

[9] = NCI Yeast Anticancer Drug Screen. Data for the CLN2oe strain (AID 163);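 further: 0% = growth of vehicle-only control cultures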; settings: S. cerevisiae CLN2oe strain, stronger effect = higher value
Outline: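 Read-out: yeast growth inhibition, expressed relative to vehicle-only controls. The strain bears an engineered cell-cycle alteration.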

[10] = NCI Yeast Anticancer Drug Screen. Data for the cln2 rad14 strain (AID 165);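 further: 0% = growth equal to vehicle treated cultures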; settings: S. cerevisiae cln2 rad14 strain, stronger effect = higher value
Outline: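 cln2 rad14 yeast strain; compound exposure; growth inhibition read vs vehicle controls.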

[11] = NCI Yeast Anticancer Drug Screen. Data for the bub3 strain (AID 167); settings: S. cerevisiae bub3 mutant strain, stronger effect = higher value
Outline: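 Mutant yeast screening strain plus compound; vehicle-treated cultures serve as the 0% inhibition reference.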

[12] = NCI Yeast Anticancer Drug Screen. Data for the wt2 strain (AID 169); settings: S. cerevisiae wt2 strain growth inhibition, stronger effect = higher value
Outline: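 Read-out: growth inhibition versus vehicle-treated control cultures after compound exposure of the yeast strain.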

[13] = NCI Yeast Anticancer Drug Screen. Data for the mlh1 strain (AID 171);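 further: 0% = growth of vehicle-treated control cultures of the same strain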; settings: S. cerevisiae mlh1 strain growth inhibition, stronger effect = higher value
Outline: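 Read-out: growth inhibition versus vehicle controls. Strain: engineered yeast with a defined DNA repair or cell cycle defect, compound-treated.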

[14] = NCI Yeast Anticancer Drug Screen. Data for the sgs1 strain (AID 173);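 further: 0% = growth of vehicle-only control cultures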; settings: S. cerevisiae sgs1 mutant, stronger effect = higher value
Outline: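 Read-out: yeast growth inhibition relative to vehicle controls, following compound exposure of a strain with a defined DNA repair/cell cycle alteration.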

[15] = NCI Yeast Anticancer Drug Screen. Data for the mlh1 rad18 strain (AID 175); settings: S. cerevisiae mlh1 rad18 strain growth inhibition, stronger effect = higher value
Outline: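 Yeast w/ defined DNA-repair lesions; compound exposure; growth vs vehicle controls → % inhibition.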

[16] = NCI Yeast Anticancer Drug Screen. Data for the rad18 strain (AID 177); settings: S. cerevisiae rad18 mutant growth inhibition, stronger effect = higher value
Outline: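 Readout: growth inhibition vs vehicle controls. Cells: genetically altered yeast strain, DNA repair defect.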

[17] = at 5.0 µM (retest, dose inferred, filed as 0.5)
[18] = at 50.0 µM (retest, dose inferred, filed as 5.0)

Work on `CCOC(=O)[C@]1(Br)CC[C@@]1(Br)C(=O)OCC` yielded a growth inhibition ([1]; at 1.2 µM) of -78%, a growth inhibition ([1]; at 3.7 µM) of -24% and a growth inhibition ([1]; at 11.0 µM) of 31%. For the same compound, the growth inhibition ([1]; at 33.0 µM) was 95% (active), the growth inhibition ([1]; at 100.0 µM) was 97% (active) and the growth inhibition ([2]; at 1.2 µM) was -44%. For the same compound, the growth inhibition ([2]; at 3.7 µM) was -33%, the growth inhibition ([2]; at 11.0 µM) was -3% and the growth inhibition ([2]; at 33.0 µM) was 98% (active). The growth inhibition ([2]; at 100.0 µM) was 99% (active), the growth inhibition ([3]; at 1.2 µM) was -13% and the growth inhibition ([3]; at 3.7 µM) was -6%. The growth inhibition ([3]; at 11.0 µM) was 29%, the growth inhibition ([3]; at 33.0 µM) was 75% (active) and the growth inhibition ([3]; at 100.0 µM) was 94% (active). It also gave a growth inhibition ([4]; at 1.2 µM) of -23%, a growth inhibition ([4]; at 3.7 µM) of -23% and a growth inhibition ([4]; at 11.0 µM) of 23%. For the same compound, the growth inhibition ([4]; at 33.0 µM) was 96% (active), the growth inhibition ([4]; at 100.0 µM) was 100% (active) and the growth inhibition ([5]; at 1.2 µM) was -8%. The growth inhibition ([5]; at 3.7 µM) was 7%, the growth inhibition [5, 17] was 26% and the growth inhibition ([5]; at 11.0 µM) was 23%. For the same compound, the growth inhibition ([5]; at 33.0 µM) was 94% (active), the growth inhibition [5, 18] was 67% and the growth inhibition ([5]; at 50.0 µM) was 89% (active). The growth inhibition ([5]; at 100.0 µM) was 98% (active), the growth inhibition ([6]; at 1.2 µM) was -38% and the growth inhibition ([6]; at 3.7 µM) was -25%. The growth inhibition [6, 17] was 29%, the growth inhibition ([6]; at 11.0 µM) was 27% and the growth inhibition ([6]; at 33.0 µM) was 97% (active). For the same compound, the growth inhibition [6, 18] was 80% (active), the growth inhibition ([6]; at 50.0 µM) was 93.1% (active) and the growth inhibition ([6]; at 100.0 µM) was 99% (active). It also gave a growth inhibition ([7]; at 1.2 µM) of -53%, a growth inhibition ([7]; at 3.7 µM) of -31% and a growth inhibition ([7]; at 11.0 µM) of 14%. For the same compound, the growth inhibition ([7]; at 33.0 µM) was 94% (active), the growth inhibition ([7]; at 100.0 µM) was 99% (active) and the growth inhibition [8, 17] was -7%. The growth inhibition [8, 18] was -36%, the growth inhibition ([8]; at 50.0 µM) was 91.8% (active) and the growth inhibition ([9]; at 1.2 µM) was -3%. For the same compound, the growth inhibition ([9]; at 3.7 µM) was 15%, the growth inhibition ([9]; at 11.0 µM) was 15% and the growth inhibition ([9]; at 33.0 µM) was 91% (active). The growth inhibition ([9]; at 100.0 µM) was 99% (active), the growth inhibition [10, 17] was -7% and the growth inhibition [10, 18] was -76%. For the same compound, the growth inhibition ([10]; at 50.0 µM) was 87.3% (active), the growth inhibition ([11]; at 1.2 µM) was -38% and the growth inhibition ([11]; at 3.7 µM) was -44%. The growth inhibition [11, 17] was 2%, the growth inhibition ([11]; at 11.0 µM) was -19% and the growth inhibition ([11]; at 33.0 µM) was 81% (active). The growth inhibition [11, 18] was -38%, the growth inhibition ([11]; at 50.0 µM) was 91.4% (active) and the growth inhibition ([11]; at 100.0 µM) was 96% (active). The growth inhibition ([12]; at 1.2 µM) was -67%, the growth inhibition ([12]; at 3.7 µM) was -48% and the growth inhibition ([12]; at 11.0 µM) was 6%. The growth inhibition ([12]; at 33.0 µM) was 98% (active), the growth inhibition ([12]; at 100.0 µM) was 100% (active) and the growth inhibition ([13]; at 1.2 µM) was -37%. For the same compound, the growth inhibition ([13]; at 3.7 µM) was -29%, the growth inhibition ([13]; at 11.0 µM) was 35% and the growth inhibition ([13]; at 33.0 µM) was 97% (active). The growth inhibition ([13]; at 100.0 µM) was 99% (active), the growth inhibition ([14]; at 1.2 µM) was -27% and the growth inhibition ([14]; at 3.7 µM) was -22%. The growth inhibition ([14]; at 11.0 µM) was 43%, the growth inhibition ([14]; at 33.0 µM) was 96% (active) and the growth inhibition ([14]; at 100.0 µM) was 99% (active). For the same compound, the growth inhibition [15, 17] was 57%, the growth inhibition [15, 18] was 93% (active) and the growth inhibition ([15]; at 50.0 µM) was 91% (active). It also gave a growth inhibition ([16]; at 1.2 µM) of -58%, a growth inhibition ([16]; at 3.7 µM) of -43% and a growth inhibition ([16]; at 11.0 µM) of 8%. For the same compound, the growth inhibition ([16]; at 33.0 µM) was 93% (active) and the growth inhibition ([16]; at 100.0 µM) was 99% (active).

With `O=S(=O)(c1cc(Cl)ccc1O)c1cc(Cl)ccc1O` the growth inhibition ([1]; at 1.2 µM) was 24%, the growth inhibition ([1]; at 3.7 µM) was 91% (active) and the growth inhibition ([1]; at 11.0 µM) was 99% (active). The growth inhibition ([1]; at 33.0 µM) was 99% (active), the growth inhibition ([1]; at 100.0 µM) was 99% (active) and the growth inhibition ([2]; at 1.2 µM) was 1%. The growth inhibition ([2]; at 3.7 µM) was 89% (active), the growth inhibition ([2]; at 11.0 µM) was 99% (active) and the growth inhibition ([2]; at 33.0 µM) was 99% (active). The growth inhibition ([2]; at 100.0 µM) was 99% (active), the growth inhibition ([3]; at 1.2 µM) was -1% and the growth inhibition ([3]; at 3.7 µM) was 5%. It also gave a growth inhibition ([3]; at 11.0 µM) of 12%, a growth inhibition ([3]; at 33.0 µM) of 14% and a growth inhibition ([3]; at 100.0 µM) of 45%. For the same compound, the growth inhibition ([4]; at 1.2 µM) was 15%, the growth inhibition ([4]; at 3.7 µM) was 92% (active) and the growth inhibition ([4]; at 11.0 µM) was 99% (active). The growth inhibition ([4]; at 33.0 µM) was 99% (active), the growth inhibition ([4]; at 100.0 µM) was 99% (active) and the growth inhibition ([5]; at 1.2 µM) was 27%. The growth inhibition ([5]; at 3.7 µM) was 91% (active), the growth inhibition [5, 17] was 52% and the growth inhibition ([5]; at 11.0 µM) was 98% (active). For the same compound, the growth inhibition ([5]; at 33.0 µM) was 97% (active), the growth inhibition [5, 18] was 99% (active) and the growth inhibition ([5]; at 50.0 µM) was 99.5% (active). For the same compound, the growth inhibition ([5]; at 100.0 µM) was 99% (active), the growth inhibition ([6]; at 1.2 µM) was 30% and the growth inhibition ([6]; at 3.7 µM) was 93% (active).
